The record followed here is PubChem BioAssay (NCI).

About 83,000 compounds went through this panel and 20% of them were active in at least one assay; those are over-represented in the sample as a whole.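 For each line, cells grew in 96-well plates with the test compound present at a single concentration for 48 hours.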 A number with no mark means an inactive call. Activity calls are given as the source filed them. How the source made its calls: active means growth percent below 10; inactive means the rest.

Test in all cases: NCI-60 one-dose screen, 48 h (100 = growth as untreated, 0 = no growth, -100 = all killed)
Holding throughout (settings): 10 µM unless noted

Assay [1] relates to HT29 colon.
The subject of assay [2] is SNB-75 CNS.
The test system of assay [3] is SNB-19 CNS.
In assay [4] the test system is U251 CNS.
Assay [5] deals with PC-3 prostate.
Assay [6] deals with SK-MEL-5 melanoma.
For assay [7], the system named is UACC-62 melanoma.
Assay [8] deals with LOX IMVI melanoma.
The subject of assay [9] is SK-MEL-28 melanoma.
Assay [10] relates to SK-MEL-2 melanoma.
The subject of assay [11] is EKVX NSCLC.
Assay [12] relates to SN12C renal.
For assay [13], the system named is UO-31 renal.
The subject of assay [14] is TK-10 renal.
Assay [15] relates to ACHN renal.
For assay [16], the system named is CAKI-1 renal.
The test system of assay [17] is A498 renal.
Assay [18] relates to CCRF-CEM leukemia.
Assay [19] relates to MOLT-4 leukemia.
For assay [20], the system named is SR leukemia.

For the molecule `CCC(c1ccccc1)c1noc(CCN(CC)CC)n1` (stereo not drawn), the growth in [1] is 117%; in [2], 86.6%; in assay [3], 105%; in assay [4], 98.1%; in [5], 95.5%; in [6], 102%. In addition, the growth in [7] is 98.9%; in assay [8], 100%; in [9] it was 101%; in assay [10], 19.4%; in [11], 105%; in [12], 100%. The growth was 85.5% in [13]; 96.7% in assay [14]; 101% in [15]; 94.1% in assay [16]; 101% in assay [17]; 48.2% in [18]. Besides, the figures for the growth in assay [19] and in [20] were 83% and 69.2%, respectively.
As to `O=C1Nc2ccccc2C12Nc1cc(Cl)ccc1S2` (stereo not drawn), the growth was 95.4% in assay [1]; 59.8% in assay [2]; 94% in [3]; 98.5% in [4]; 44.5% in assay [5]; 81.7% in assay [6]. Further, the growth in assay [7] is 80.9%; in assay [8], 86.3%; in assay [9], 138%; in assay [10], 130%; in [11] it was 74%; in [12], 94.7%. Also, the growth is 69.6% in assay [13]; 141% in [14]; 99.6% in [15]; 70.7% in assay [16]; 107% in assay [17]; 60.1% in [19].
For `CC(c1cc(Cl)ccc1O)c1cc(Cl)ccc1O`, the growth is 2.77% (active) in assay [1]; 35.8% in assay [2]; 68.5% in [3]; 19.2% in [4]; 25.9% in assay [5]; 7.93% (active) in assay [6]. Further, the growth in assay [7] was 44.8%; in assay [8], 30.1%; in [9] it was 33.5%; in [10] it was -16.8% (active); in assay [11] it was 41.1%; in assay [12], 39.5%. Besides, the growth in assay [13] was -7.88% (active); in assay [14] it was 90.7%; in [15], 41.4%; in [16], 84.9%; in assay [17] it was 81.1%; in [18] it was 33.5%. The growth in assay [19] was 52.1%; in [20], 53.3%.
Take `CCC(CC)NCCCCCNc1cc(OC)cc2cccnc12`: the growth is 77.3% in assay [1]; 73.4% in [2]; 91.1% in [3]; 86.5% in assay [4]; 97.3% in assay [5]; 95.4% in assay [6]. The growth in [7] was 94.4%; in assay [8], 86.3%; in assay [9], 108%; in assay [10], 79.8%; in assay [11], 104%; in assay [12], 87.2%. The growth in assay [13] was 71.2%; in [14], 83.5%; in assay [15], 94.8%; in [16], 97.2%; in assay [17], 72.7%; in assay [18] it was 114%. Besides, the growth in [19] was 98.1%; in assay [20], 109%.
Take `Nc1nc(Cl)c2[nH]cnc2n1`: the growth in [1] is 110%; in assay [2], 79.6%; in [3] it was 92.9%; in [4], 97.6%; in [5], 122%; in assay [6], 105%. Further, the growth in [7] is 100%; in assay [8], 105%; in [9], 113%; in assay [10], 85.4%; in assay [11], 99.5%; in assay [12], 92.4%. The growth in [13] was 93.5%; in assay [14], 103%; in assay [15], 96.4%; in assay [16], 89.4%; in assay [17] it was 95.1%; in [18], 115%. Also, the growth is 114% in assay [19] and 95.6% in [20].
With `O=C(CSc1nc2c(n1Nc1ccccc1)-c1ccccc1SC2)Nc1nc(-c2ccc(Cl)cc2)cs1`, the growth in assay [1] is 68.4%; in [2], 44.8%; in [3], 80.5%; in [4], 34.4%; in [5], 72.2%; in assay [6], 88.1%. Further, the growth in assay [7] is 83.3%; in assay [8] it was 30.4%; in assay [9], 72%; in assay [10], 111%; in assay [11], 69.8%; in assay [12] it was 73.8%. Besides, the growth was 79.7% in assay [13]; 110% in assay [14]; 96.5% in assay [15]; 72.8% in assay [16]; 55% in assay [17]; 44.8% in assay [18]. For the same molecule, the growth in assay [19] was 78.4%; in assay [20], 27%.
For `CCOC(=O)c1ccccc1OC(=O)NNc1ccccc1`, the growth in [1] is 109%; in assay [2], 78.9%; in assay [3], 90.7%; in assay [4], 83.2%; in [5], 34.9%; in [6], 57.2%. Also, the growth is 21.5% in [7]; 73.5% in assay [8]; 93.6% in assay [9]; 33.2% in assay [10]; 92.8% in assay [11]; 66.4% in [12]. Besides, the growth in assay [13] is 29.3%; in [14] it was 72.9%; in [15] it was 51.9%; in [16], 25.5%; in assay [17], 100%; in assay [18] it was 24.6%. Further, the growth in assay [19] is 17.9%; in [20], 27.6%.
As to `CC(C)C/C(=N\NC(=O)c1ccncc1)c1cc(Cl)ccc1O`, the growth in assay [1] is 31.1%; in [2], 44.7%; in assay [3], 31.3%; in [4], 25.1%; in [5] it was 22.4%; in assay [6] it was 0.654% (active). In addition, the growth in [7] was 6.43% (active); in assay [8], 3.98% (active); in assay [9], 40.5%; in [10], 7.55% (active); in [11], 25.7%; in assay [12], 26.3%. For the same molecule, the growth is 10.9% in assay [13]; 15.4% in assay [14]; 13.3% in assay [15]; 3.32% (active) in [16]; 49.5% in assay [17]; 7.99% (active) in assay [18]. Moreover, the growth in assay [19] was 3.56% (active); in assay [20] it was 6.34% (active).
